This passage reports growth inhibition results from PubChem BioAssay (NCI).

This is part of a sample that, as a whole, favours compounds with a hit. Of some 79,000 tested, about 15% had one in any assay. Active and inactive are the calls of the source. No stated cut-off is given here; in the data, active means growth inhibition above about 70%; inactive means the rest.

The test in a line: NCI Yeast Anticancer Drug Screen. Data for the bub3 strain (AID 167). The note with it: S. cerevisiae bub3 mutant strain, at 50.0 µM, stronger effect = higher value. On the procedure:
Growth inhibition of yeast strains with defined genetic alterations is measured as a screen for potential anti-cancer activity. Selected strains with alterations in DNA damage repair or cell cycle control were exposed to compounds and growth inhibition was measured relative to vehicle treated controls. The strain used in this assay is bub3
In the case of `CCCCCNC(=O)c1ccc(C)cc1`, the growth inhibition was -10.8% (inactive).
With `N#CCCC(CC#N)C1([N+](=O)[O-])CCCCC1` (stereo not given) the figure was 32.8% (inactive).
Take `CCNC(=S)NCC`: the growth inhibition is 0.4% (inactive).
With `CCCCCCCCCCNCC(=O)O` the figure was -1.6% (inactive).
As for `CCOC(=O)CSc1[nH]c2nc(C)nc(Cl)c2c1C#N`, the figure is -3.45% (inactive); as for `CCC(CC)C(=O)NC(O)C(Cl)(Cl)C(C)Cl` (stereo not given), 6.65% (inactive); as for `CCCCCCCCCCCCCCCCCC(=O)[O][Al][O]C(C)C`, -19.5% (inactive).
Regarding `CC(=O)OC1CCC2(C)C3C/C(=N\O)C4(C)C(C(C)OC(C)=O)CCC4C3CCC2(C)C1` (stereo not given), the growth inhibition is 93.2% (active).
As for `Oc1ccc(Oc2cc3c(cc2Oc2ccc(O)cc2)-c2nc-3nc3[nH]c(nc4nc(nc5[nH]c(n2)c2cc(Oc6ccc(O)cc6)c(Oc6ccc(O)cc6)cc52)-c2cc(Oc5ccc(O)cc5)c(Oc5ccc(O)cc5)cc2-4)c2cc(Oc4ccc(O)cc4)c(Oc4ccc(O)cc4)cc32)cc1`, the figure is -80.5% (inactive).
Consider `FC1=C2C3CCC(C3)C2C1(F)F` (stereo not given), for which the growth inhibition is 2.7% (inactive).
With `CCOC(=O)C(C)OC(=O)C(C)OC(C)=O` (stereo not given) the figure was 1.5% (inactive); with `CCOC(=O)c1c(/C=N\Nc2ccccc2)nc2ccccc2c1-c1ccccc1`, -30.8% (inactive); with `O=c1[nH]c2cc(Cl)ccc2nc1/C=C(\O)c1ccccc1O`, -28.3% (inactive).
With `CC(=O)NC(Cc1cc(I)c(OC(C)=O)c(I)c1)C(C)=O` (stereo not given) the figure was 4% (inactive); with `O=C(SCSC(=O)c1ccccc1)c1ccccc1`, 32.8% (inactive); with `C/C=C(/C)C(C#N)(CCC)C(=O)OCC` (stereo not given), -9.85% (inactive).
As for `[Cu+2].[O-]C1c2c(ccc3ccccc23)-c2ccccc2C1N=Nc1ccccc1.[O-]c1c(N=Nc2ccccc2)c2ccccc2c2ccc3ccccc3c12` (stereo not given), the figure is -10.9% (inactive); as for `Cc1ccc(Nc2nnc(Nc3ccc(C)cn3)c3ccccc23)nc1`, 4.1% (inactive).
With `CCCCCCC(=O)O`, the growth inhibition was -0.1% (inactive).
For `O=C1Nc2ccc3[nH]ncc3c2C1=O`, the growth inhibition was -9.55% (inactive).
For the compound `Cc1ccc(-c2n[nH]c(=O)n2N2C(=O)C=CC2=O)cc1`, the growth inhibition was -15.4% (inactive).
For the compound `CN(C)CCSc1nc2ccccc2o1`, the growth inhibition was 16.9% (inactive).
In the case of `CCOC(=O)Cc1nnc2n(-c3ccccc3)c(=O)c3ccccc3n12`, the growth inhibition is -21.9% (inactive).
As for `COc1nc(NC2OC(COC(C)=O)C(OC(C)=O)C(OC(C)=O)C2OC(C)=O)c(C(=O)CCl)c(=O)[nH]1` (stereo not given), the figure is -2.2% (inactive).
With `O=Nc1ccc(Br)cc1` the figure was 13.1% (inactive); with `N#Cc1nc(COCc2ccccc2)oc1N`, -19.5% (inactive); with `CC1=CC2=C(C(N)=O)C(=O)OC2(C)C(c2ccccc2)C1` (stereo not given), 1.85% (inactive).
For the compound `CC(C)CCNCCCCCCl`, the growth inhibition was 26.8% (inactive).
As for `C=C(C)C1CC/C(C)=C/CC[C@]2(C)O[C@H]2CC/C(COC(C)=O)=C\[C@@H]1O` (stereo not given in full), the figure is -18.6% (inactive); as for `CC1=C2N3C[C@@H](n4c(=O)n(C)c(=O)n43)C23CCC1n1c(=O)n(C)c(=O)n13`, -7.9% (inactive); as for `CCN(CC)c1ccc(N=C2C=C(C(=O)Nc3ccccc3)C(=O)c3ccccc32)cc1`, -3.9% (inactive).
Take `CC12CC(=O)C3C(CCC4CC(OS(=O)(=O)O)CCC43C)C1CC1OC(=O)C=C12` (stereo not given): the growth inhibition is -0.9% (inactive).
In the case of `CCCCCCCCCCCCCCC(=O)OCCN(C)C`, the growth inhibition is 8.35% (inactive).
With `Cn1nnn2c(-c3ccccc3)nnc12` the figure was 0.8% (inactive); with `CCOC(=O)N1N=C(c2ccccc2)OC2(N3CCCC3)CCC(C(C)(C)C)CC12` (stereo not given), -4.25% (inactive); with `CC(=O)Nc1ccc(F)c(N)c1`, -9.1% (inactive).
As for `c1ccc(-c2nc(-c3ccccc3)c(-c3ccccc3)[nH]2)cc1`, the figure is 5.05% (inactive); as for `CCCOC(=O)C(OC(=O)c1ccccc1)C(OC(=O)c1ccccc1)C(=O)OCCC` (stereo not given), 5.05% (inactive).
With `CC(=O)OC(C)(C)c1ccc2c(c1)C(=O)C[C@@H]1[C@](C)(C#N)CCC[C@]21C` the figure was 52.1% (inactive); with `CCCCOC(=O)CNC(=O)c1ccc(C)c(OCc2ccccc2)c1[N+](=O)[O-]`, 20.9% (inactive).
